Among all 350,000 compounds or so, about 7,000 (2%) were called active. Rule as the data show it: active = activation above about 40%; inconclusive = no clear call, values can overlap the other calls; inactive = below that. The entries come from a sample that favours actives as a whole.

The assay in a line: raisers of Bmi1 knock-in reporter signal – mouse ES cells, Bmi1 luciferase knock-in, single point, esBAF inhibitor project, primary screen (AID 602393).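 Also: 0% = median of the plate's neutral control wells and 100% = double that signal; a rise in the Bmi1 reporter signal indicates esBAF inhibition.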 Conditions: 24 h, at 12.5 µM, stronger effect = higher value, 100% = twice the neutral-well signal.
In the case of `C[C@H]1CN([C@@H](C)CO)C(=O)c2cc(Br)cnc2O[C@@H]1CN(C)C(=O)c1ccccc1`, the reporter increase was -3.42% (inactive).

In the case of `Cc1cccc(C(=O)Nc2ccc(C(=O)N/N=C/c3cccc(C)n3)cc2)c1`, the reporter increase was 14.2% (inactive).

For `CCC(=O)Nc1ccc2c(c1)C(=O)N(C)[C@@H]1CC[C@@H](CC(=O)N[C@@H](C)c3ccccc3)O[C@@H]1CO2`, the reporter increase was -1.27% (inactive).

On to `CNC[C@H]1Oc2ncc(-c3ccccc3C)cc2C(=O)N([C@@H](C)CO)C[C@@H]1C`, for which the reporter increase was -1.27% (inactive).

As to `Nc1cc(N)nc(SCc2ccc(Cl)cc2)n1`, the reporter increase is 33.3% (inactive).

Consider `COC(=O)c1c(-c2ccc(C)cc2)csc1N`, for which the reporter increase is 0.96% (inactive).

As to `Cc1ccc(NC(=O)c2ccc(Cl)nc2)cc1S(=O)(=O)N1CCOCC1`, the reporter increase was 0.751% (inactive).

As for `CCOc1cc(/C=C2\SC(N3CCCCC3)=NC2=O)ccc1O`, the reporter increase is 30.3% (inactive).

In the case of `O=C(C[C@H]1C=C[C@H](NC(=O)C2CCOCC2)[C@@H](CO)O1)NCC1CC1`, the reporter increase is -1.58% (inactive).

Take `CN(c1cccc(NC(=O)Nc2ccc(Cl)cc2)c1)S(C)(=O)=O`: the reporter increase was 50.6% (active).

As to `C1=C(CCNc2ncnc3c2cnn3-c2ccccc2)CCCC1`, the reporter increase is 69.7% (active).

`COc1ccc([C@H]2CC(=O)C=C(c3ccc(C)cc3)C2)cc1`: the reporter increase is 8.3% (inactive).

Consider `CNC[C@H]1Oc2ccc(NS(=O)(=O)c3ccccc3)cc2CC(=O)N([C@H](C)CO)C[C@@H]1C`, for which the reporter increase was -1.73% (inactive).

For `O=C(NCCNc1ccccc1[N+](=O)[O-])c1ccccc1F`, the reporter increase is 62.1% (active).

On to `O=C(C[C@H]1C=C[C@@H](NC(=O)CC2CC2)[C@H](CO)O1)NCc1ccc(-c2ccccc2)cc1`, for which the reporter increase is 1.19% (inactive).

Consider `COc1ccc(Nc2cc(=O)oc3ccccc23)cc1`, for which the reporter increase is 3.87% (inactive).

On to `Cc1nonc1NC(=O)CSc1nc2ccccc2cc1C#N`, for which the reporter increase is 36.1% (inactive).

In the case of `COCC(=O)N1C[C@H]2[C@@H](c3ccccc31)[C@@H](CO)N2Cc1ccccc1`, the reporter increase is -3.85% (inactive).

As to `CO[C@@H]1CN(C)C(=O)c2cc(NC(=O)C3CCCCC3)ccc2OC[C@@H](C)N(C(=O)Nc2ccc(C(F)(F)F)cc2)C[C@H]1C`, the reporter increase is 9.31% (inactive).

Take `COc1ccccc1S(=O)(=O)N[C@@H]1CC[C@@H](CCNC(=O)C2CCCCC2)O[C@@H]1CO`: the reporter increase was -1.9% (inactive).

On to `CC(=O)Nc1ccc(NC(=O)CN2CCCC(C)C2)c(Cl)c1` (stereo unspecified), for which the reporter increase is 49.7% (active).

Regarding `CS(=O)(=O)N1C[C@@H](O)COC[C@@H]2O[C@H](CC(=O)NC3Cc4ccccc4C3)CC[C@H]21`, the reporter increase was -3.82% (inactive).

As to `CS(=O)(=O)Nc1cccc(C2=NN(S(=O)(=O)c3ccccc3)C(c3cccs3)C2)c1` (stereo unspecified), the reporter increase was -7.36% (inactive).

With `O=C(Nc1cccc(F)c1)NC1CCCc2ccccc21` (stereo unspecified), the reporter increase is -6.65% (inactive).

Regarding `COc1ccc(NC(=O)N(C)C[C@H]2OCCCC[C@H](C)Oc3ccc(NS(C)(=O)=O)cc3C(=O)N([C@H](C)CO)C[C@@H]2C)cc1`, the reporter increase is 3.29% (inactive).

Regarding `Cc1cccc(C(=O)N[C@H](C(=O)NCc2cccs2)C(C)C)c1`, the reporter increase was -4.58% (inactive).

For the compound `CC(C)(C)C1CCC(=NNC(=O)c2cc(-c3ccccc3)n[nH]2)CC1` (stereo unspecified), the reporter increase is -0.812% (inactive).

In the case of `CS(=O)(=O)Nc1ccc2c(c1)[C@@H]1C[C@H](CC(=O)NCc3ccccn3)O[C@@H](CO)[C@@H]1O2`, the reporter increase was 0.762% (inactive).

With `COCC(=O)Nc1ccc2c(c1)C(=O)N(C)[C@@H]1CC[C@@H](CC(=O)NCCCN(C)C)O[C@@H]1CO2`, the reporter increase is 12.8% (inactive).

Regarding `Cn1nnc2cc(C(=O)NCCC3=CCCCC3)ccc21`, the reporter increase is -7.14% (inactive).

Consider `Cc1csc(NC(=O)c2ccc(C)s2)n1`, for which the reporter increase is 50.8% (active).

On to `COc1ccccc1-c1cnc2c(c1)C(=O)N([C@H](C)CO)C[C@H](C)[C@H](CN(C)Cc1cccnc1)O2`, for which the reporter increase was -8.49% (inactive).

Consider `Oc1cccc(CCc2ccccn2)c1`, for which the reporter increase is 45.8% (active).

With `C[C@H]1CCCCO[C@H](CN(C)C(=O)Nc2ccc3c(c2)OCO3)[C@@H](C)CN([C@@H](C)CO)C(=O)c2cc(NC(=O)Nc3ccccc3)ccc2O1`, the reporter increase is 10.9% (inactive).

`CO[C@H]1CN(C)C(=O)c2cc(NC(=O)c3cc(C)on3)ccc2OC[C@@H](C)N(C(C)=O)C[C@H]1C`: the reporter increase is -1.52% (inactive).

For `Fc1ccc2nc(Nc3nc4c(s3)CCCC4)sc2c1`, the reporter increase was 28.9% (inactive).

In the case of `O=C(Cc1ccccn1)N1[C@@H]2CNc3ccccc3[C@@H]2[C@@H]1CO`, the reporter increase was -1.83% (inactive).

With `C[C@H](NC(=O)c1ccccc1)C(=O)OCC(=O)c1c[nH]c2ccccc12`, the reporter increase was 4.74% (inactive).

As for `CN(C)CC(=O)Nc1ccc2c(c1)[C@H]1C[C@@H](CC(=O)NCc3ccccn3)O[C@@H](CO)[C@H]1O2`, the reporter increase was -2.09% (inactive).

Consider `CC(=O)c1c(C)[nH]c(C(=O)COC(=O)CCOc2ccc(C)cc2)c1C`, for which the reporter increase is -8.22% (inactive).

In the case of `O=C(C[C@@H]1CC[C@H]2[C@@H](COC[C@H](O)CN2S(=O)(=O)c2ccc(F)cc2)O1)N[C@H]1CCN(Cc2ccccc2)C1`, the reporter increase is 5.45% (inactive).

In the case of `O=C(NC(Cc1c[nH]c2ccccc12)C(=O)N/N=C/c1ccc(Br)cc1)c1cccs1` (stereo unspecified), the reporter increase was 4.44% (inactive).

As for `C[C@@H]1CN([C@H](C)CO)C(=O)c2cc(C#CC3CC3)cnc2O[C@@H]1CN(C)Cc1ccccn1`, the reporter increase was -2.08% (inactive).

With `Cc1ccc(NC(=O)c2ccn(C(=O)Nc3ccccc3)n2)c(C)c1`, the reporter increase is 33.7% (inactive).

For `COc1ccc(-c2ccc3c(c2)O[C@H](CN(C)Cc2ccccc2C(=O)O)[C@H](C)CN([C@@H](C)CO)S3(=O)=O)cc1`, the reporter increase is 4.05% (inactive).

As for `Cc1cc(-n2nc(C)cc2C)n2ncc(-c3ccccc3)c2n1`, the reporter increase is 28.6% (inactive).

As to `CCCN(C)C[C@H]1Oc2ncc(C#CC3CCCCC3)cc2C(=O)N([C@H](C)CO)C[C@@H]1C`, the reporter increase was -4.47% (inactive).

For `Cc1ccc(NC(=S)Nc2ccc(F)cc2)cc1`, the reporter increase was 9.65% (inactive).

For the compound `O=C(c1cc(-c2ccc(O)cc2)on1)N1CCOCC1`, the reporter increase is -6.48% (inactive).

Regarding `Cc1ccc(NC(=O)COc2ccc(/C=N\NC(=O)c3cccnc3)cc2)cc1C`, the reporter increase was 1.32% (inactive).

Turning to `C[C@H](CO)N1C[C@H](C)[C@H](CN(C)CC2CCCCC2)Oc2c(NC(=O)c3cnccn3)cccc2C1=O`, the reporter increase was -2.88% (inactive).

As to `Cc1cc(NC(=O)COc2ccc(Cl)cc2Cl)n(CCC#N)n1`, the reporter increase is 97.9% (active).

As for `CCOC(=O)c1[nH]c2c(c1C)C(=O)CC(c1ccc(N(C)C)cc1)C2` (stereo unspecified), the reporter increase was 51.2% (active).

On to `O=C(C[C@H]1C=C[C@@H](NS(=O)(=O)c2ccc(F)cc2)[C@@H](CO)O1)NC1CCC1`, for which the reporter increase is -2.06% (inactive).

As for `Fc1ccccc1COc1ccccc1CNCc1ccncc1`, the reporter increase was 2.36% (inactive).

`COc1ccc2oc(N)c(C=O)c(=O)c2c1`: the reporter increase is -2.61% (inactive).

With `O=C(C[C@@H]1C[C@@H]2c3cc(NC(=O)C4CCOCC4)ccc3O[C@@H]2[C@@H](CO)O1)NC1CCCCC1`, the reporter increase is 5.22% (inactive).

For `COCC(=O)NC[C@@H]1[C@@H](c2ccc(C3=CCCC3)cc2)[C@@H](CO)N1C(C)=O`, the reporter increase was 2.64% (inactive).

For the compound `CCc1c(C)sc(NC(=O)c2ccc(Br)o2)c1C(=O)OC`, the reporter increase is 0.318% (inactive).

Consider `COc1ccc(CNC(=O)C[C@H]2CC[C@@H]3[C@H](COc4ccc(NC(=O)C5CC5)cc4C(=O)N3C)O2)cc1`, for which the reporter increase is -1.53% (inactive).

`COc1cccc(C2CC(c3ccccc3)=NN2S(=O)(=O)c2ccccc2)c1OC` (stereo unspecified): the reporter increase is -2.12% (inactive).

Take `O=C(CN1CCOCC1)Nc1ccc(NC(=O)CN2CCOCC2)c(Cl)c1`: the reporter increase was 3.57% (inactive).

Consider `CCOc1ccc(Nc2oc(Cc3ccccc3)nc2C#N)cc1`, for which the reporter increase was 52% (active).

For the compound `O=C(Cc1ccncc1)NCC[C@@H]1CC[C@H](NC(=O)Nc2ccc(Cl)cc2)[C@@H](CO)O1`, the reporter increase is -1.9% (inactive).

On to `COc1ccc(NC(=O)Nc2ccc3c(c2)[C@H]2C[C@H](CC(=O)NC4CCCC4)O[C@H](CO)[C@H]2O3)cc1`, for which the reporter increase was 2.4% (inactive).

In the case of `Cc1ccc(-c2nc(COC(=O)c3c(C)noc3C)cs2)cc1`, the reporter increase is 76.6% (active).

With `C[C@H](CO)N1C[C@H](C)[C@H](CN(C)C(=O)c2ccncc2)Oc2cc(C#CC3(O)CCCC3)ccc2S1(=O)=O`, the reporter increase is 2.01% (inactive).

`COC(=O)COc1cccc2c(=O)n(CC(=O)NCCc3ccc(OC)c(OC)c3)ccc12`: the reporter increase was 8.15% (inactive).

In the case of `O=C(OCC(=O)N1CCCCCC1)c1cccc(Cl)c1Cl`, the reporter increase was 46.9% (active).

Take `O=C(Nc1ccncc1)c1cc2ccccc2o1`: the reporter increase was 75.6% (active).

Turning to `O=C(c1cccnc1)N1C[C@H]2[C@@H](c3ccccc31)[C@H](CO)N2C(=O)C1CCCCC1`, the reporter increase was -4.74% (inactive).

Turning to `C[C@H]1CN([C@@H](C)CO)C(=O)c2cc(C#CC(C)(C)O)cnc2O[C@H]1CN(C)C(=O)CC1CC1`, the reporter increase was 2.32% (inactive).

`CN(C)c1ccc(/C=C2\NC(=S)N(Cc3ccccc3)C2=O)cc1`: the reporter increase was 42.2% (active).

With `O=C(CNC(=O)c1ccco1)NNC(=O)c1ccc(Br)cc1`, the reporter increase is -0.872% (inactive).

Regarding `O=C(Nc1cccc(C(=O)O)c1)/C(=C\c1ccccc1)NC(=O)c1ccc(Br)o1`, the reporter increase was -2.41% (inactive).

As to `C[C@@H]1CN([C@H](C)CO)C(=O)c2cc(-c3ccncc3)cnc2O[C@@H]1CN(C)C(=O)Cc1cccnc1`, the reporter increase was -2.67% (inactive).

These data come from PubChem BioAssay AID602393 (Broad Institute, 2012).
